Screening results: PubChem, National Center for Advancing Translational Sciences (NCATS)
Shown are actives, neighbours in structure and some others; about 19% of the full set was active somewhere.
DT40 TDP1 CPT – DT40-hTDP1 cell growth loss with CPT | chicken DT40 Tdp1-/-;hTDP1 cells + 20 nM CPT, ATP luminescence, 48 h | Potency, µM (doses to about 46.2 µM), without a hit: at the highest dose activity change, negative = growth inhibition, hits mostly inhibitors | 12% of 420,000 active | AID 686979; note: potency is the fitted concentration of half-maximal effect; nearly all actives have a fitted effect of over 55% in size
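Chicken DT40 Tdp1-/- cells stably complemented with human TDP1 were seeded at 400 cells/well in medium containing 20 nM camptothecin, exposed to pin-transferred compounds, and grown at 37 °C for at least 48 hr. Viability was read as ATP luminescence.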
IL-1B inflam inh – inhibitors of inflammasome signaling (IL-1 beta secretion). THP-1 LPS/ATP IL-1B secretion, AlphaLISA, 16 h; hits give low values. activity change, % at 57.5 µM. 4.7% of 360,000 active; in the data active = activity change below about -50%; inconclusive = mostly about -30% to -49%
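Secreted IL-1B measured by AlphaLISA bead assay after 16 h compound exposure of THP-1 cells; compounds (final up to 57.5 uM) added 1 h before LPS (250 ng/mL) and ATP (1.25 mM) stimulation; lower signal means less secretion.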
DT40 TDP1 no CPT – qHTS for Inhibitors of human tyrosyl-DNA phosphodiesterase 1 (TDP1): qHTS in cells in absence of CPT; DT40 Tdp1-/- hTDP1 cells, no CPT, ATP luminescence, 48 h; Potency, µM (doses to about 46.2 µM), for the others: top-dose activity change, negative = growth inhibition, actives largely listed as inhibitors; 15% of 420,000 active; note: potency is the fitted concentration of half-maximal effect; nearly all actives have a fitted effect of over 55% in size
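No-CPT arm: Tdp1-/-;hTDP1 DT40 cells (400/well) plus compounds, incubated ≥48 hr at 37 °C. Readout CellTiter-Glo luminescence.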
HT1080NT lethal – kills 2HG-producing HT-1080-NT fibrosarcoma cells. HT-1080-NT fibrosarcoma viability, CellTiter-Glo ATP luminescence, 48 h. 1.6% of 360,000 active. Potency, µM (highest dose often 46.1 µM), inactives show top-dose activity, negative = less viability, actives largely listed as cytotoxic;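 note: NT is the 2HG producing partner of a matched IDH1 knockdown line; potency is the fitted concentration of half-maximal effect; 0% = DMSO-treated cells and -100% = media-only wells without cells; nearly all actives have a fitted effect of over 55% in size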
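HT-1080-NT fibrosarcoma cells (2HG-overproducing), 750 cells/well in RPMI with 5% FBS, dosed after 2 h and incubated 48 h at 37C. CellTiter-Glo luminescence normalized to DMSO and no-cell wells; concentration-response curves fitted and classed.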
HT1080 IDH1KD tx – HT-1080 IDH1 knockdown cell toxicity (counter line). HT-1080 IDH1 knockdown viability, ATP luminescence, 48 h. Potency, µM (doses to about 46.1 µM), inactives show top-dose activity, negative = toxicity, usual class: cytotoxic. 2% of 360,000 active. AID 686971;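 note: potency is the fitted concentration of half-maximal effect; 0% = DMSO wells and -100% = cell-free medium wells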
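Viability of IDH1-knockdown HT-1080 fibrosarcoma cells was assessed by CellTiter-Glo after 48 h at 37 °C with titrated compound; concentration-effect curves were classified by fit quality and response size.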
* marks the source's active call; other numbers are inactive results; ? = inconclusive; . = no result shown. Unless noted, calls come from the whole dose curve; as a rule, active = well fitted curve in the direction sought with a large enough effect; inconclusive = small, poorly fitted or top-dose-only effect, or another doubt; inactive = no such curve, though single readings can be large; an effect the other way counts as inactive or inconclusive. Unless noted, % is set by controls: 0 for no effect and ±100 for the full control effect.

SMILES	DT40 TDP1 CPT	IL-1B inflam inh	DT40 TDP1 no CPT	HT1080NT lethal	HT1080 IDH1KD tx
Cn1cccc1-c1cc(C(=O)N/N=C/c2ccc(F)cc2)[nH]n1	-9%	?	?	-1%	-7%
O=C(c1sccc1-c1ccccc1)N1CCN(S(=O)(=O)c2ccccc2F)CC1	15µM*	5	?	0%	-1%
Cc1ccc(Nc2cccccc2=O)cc1	21µM*	-21	?	-4%	29µM*
COc1cc(CN(C(=O)c2ccccc2[N+](=O)[O-])c2ccccn2)cc(OC)c1OC	?	.	15µM*	.	.
COc1ccc([C@H]2CC(=O)C=C(c3ccccc3)C2)cc1OC	?	?	?	0%	-2%
O=C(NCC1COCCO1)c1ccc2nc(Cc3cccc(Cl)c3)oc2c1 (configuration not stated)	-15%	-7	2%	-1%	-1%
O=C(COC(=O)COc1cccc(Br)c1)NCc1ccc2c(c1)OCO2	-1%	8	-18%	16%	17%
CC(C)(C)c1ccc(C(=O)O/N=C(\N)Cc2cccs2)cc1	?	3	?	?	?
COc1ccc(OCCN2CCC(C(=O)NC(c3ccc(Cl)cc3)c3cccnc3)CC2)cc1 (configuration not stated)	?	-12	?	?	21µM*
COc1cc(C(=O)Nc2ccc3c(c2)nc(C)n3C)cc(OC)c1OC	4.1µM*	41	3.3µM*	6.5µM*	9.2µM*
COc1cc(NC(=O)CCn2c(=S)oc3ccccc32)cc(OC)c1OC	7%	188	-12%	7%	9%
CCn1ccc2c(OCC(=O)Nc3ccc(C(C)=O)cc3)cccc2c1=O	?	.	9.2µM*	.	.
O=C(O)/C=C/C(=O)NC1CCC(CC2CCC(NC(=O)/C=C/C(=O)O)CC2)CC1 (configuration not stated)	-6%	-5	-3%	-4%	-1%
CCOc1ccccc1NC(=O)CSc1nccn1-c1cccc(C)c1	21µM*	.	18µM*	.	.
Cc1ccc(NC(=O)CN(C)S(=O)(=O)c2ccc3nc(C)sc3c2)c(C)c1	-6%	.	-17%	.	.
CCN1CCCC1CNC(=O)c1cnn(-c2nccc(-c3ccco3)n2)c1C1CC1 (configuration not stated)	5%	.	3%	.	.
CC(C)(C)c1nnc2sc(SCC(=O)N3CCCc4ccccc43)nn2c1=O	?	-29	23µM*	0%	2%
COc1cc2c(cc1OC)CN(S(=O)(=O)c1ccc(Cl)nc1)CC2	-5%	2	-12%	-1%	-10%
O=C(CSc1nnc(-c2ccncc2)n1CC1CCCO1)Nc1nccs1 (configuration not stated)	5%	9	1%	-2%	0%
CCC(C)(C)NC(=O)Cc1ccc(C)cc1	2%	0	0%	-1%	-5%
CCCCC(=O)Nc1cc(C(=O)NCCc2ccccc2)ccc1Cl	-2%	30	-21%	-8%	0%
CC1Cc2cc(-c3csc(NC(=O)Cc4cccs4)n3)ccc2N1S(C)(=O)=O (configuration not stated)	?	-22	23µM*	-11%	?
COc1ccc2c(c1)[nH]c1c(=O)n(N)cnc12	-25%	22	-13%	0%	-12%
OCCN1CCN(CCCN2c3ccccc3C=Cc3ccccc32)CC1	8.4µM*	.	6µM*	.	.
COC(=O)[C@H](Cc1ccccc1)N(C)S(=O)(=O)c1cccc(S(=O)(=O)N(C)[C@@H](Cc2ccccc2)C(=O)OC)c1	15µM*	6	?	-20%	-5%
SMILES	DT40 TDP1 CPT	IL-1B inflam inh	DT40 TDP1 no CPT	HT1080NT lethal	HT1080 IDH1KD tx
Cc1cc(C(=O)O)ccc1-n1c(C)cc(/C=C(/C#N)C(=O)Nc2ccccc2)c1C	-27%	-66*	-34%	-8%	-18%
O=C(CCNC(=O)c1ccccc1Cl)Nc1ccc(Cl)c(C(F)(F)F)c1	?	-1	23µM*	-1%	-14%
COc1ccc(OC)c2sc(N3CCN(C(=O)CCS(=O)(=O)c4ccc(F)cc4)CC3)nc12	18µM*	.	21µM*	.	.
COc1cc2c(cc1OC)CN(CC(=O)Nc1ccc(C)c(S(=O)(=O)N3CCOCC3)c1)CC2	4%	-13	?	-3%	0%
CCN(CC)S(=O)(=O)c1cccc(-c2nc3n(n2)Cc2ccccc2-3)c1	?	-17	23µM*	4%	6%
Cc1ccc(CCNS(=O)(=O)c2cc3c(cc2C)NC(=O)CO3)cc1	-4%	2	-11%	1%	-2%
CNC(=S)N(CCc1ccc(OC)c(OC)c1)C1CC(=O)N(c2ccccc2)C1=O (configuration not stated)	?	.	26µM*	-8%	?
CCC(C)C(NC(=O)c1ccccc1NC(=O)c1ccc(OC)cc1)C(=O)NCc1ccco1 (configuration not stated)	-20%	0	-52%	-30%	?
CC1(C)Cc2nc3oc4c(=O)n(CC(=O)Nc5ccccc5)cnc4c3cc2CO1	-27%	63	-18%	-1%	0%
O=S1(=O)c2c(F)cccc2OC(COc2ccccc2)CN1CCc1ccc(F)cc1 (configuration not stated)	?	-20	16µM*	3%	6%
O=C1[C@H](Cc2ccccc2)NCC=CC[C@H](c2ccco2)N1Cc1ccccc1	21µM*	-11	?	-15%	-3%
Oc1[nH]c2ccccc2c1N=Nc1ccccn1	0%	-3	-2%	12%	5%
O=C(O)COc1ccc(/C=C/C(=O)c2ccc(C3CCCCC3)cc2)cc1	?	-101*	18µM*	?	?
Cc1cccc(Cn2cccc2CNS(=O)(=O)c2ccccc2F)c1	-19%	.	?	.	.
O=C(NC1CCCCC1)C(c1c(F)cccc1Cl)N(C(=O)c1csnn1)C1CC1 (configuration not stated)	-29%	-2	-25%	19%	3%
O=C1C=C(c2ccoc2)N2CCC[C@H]2C1	4%	25	-21%	11%	4%
Cc1ccc(NC(=O)COC(=O)Cn2cnc3c2c(=O)n(C)c(=O)n3C)cc1Cl	-10%	9	2%	0%	-1%
CC(=O)Nc1ccc(NC(=O)CNC(=O)c2cccc(C)c2)cc1	4%	56	0%	9%	8%
N#Cc1nc(COc2ccc(Br)cc2)oc1N1CCCC1	?	-24	?	3%	-6%
